Data from PubChem BioAssay (Tox21).
Records with an inconclusive call do not appear. Entries that show only a call come without a potency. Activity calls are given as the source filed them. Unless noted, calls come from the whole dose curve; as a rule, active = well fitted curve in the direction sought with a large enough effect in the repeat runs; inconclusive = weak or mixed curves; inactive = no such curve, though single readings can be large; an effect the other way counts as inactive or inconclusive.

Key:
[1] = qHTS assay to identify small molecule antagonists of the glucocorticoid receptor (GR) signaling pathway - cell viability counter screen (AID 720693); note: nearly all actives have a fitted effect of over 55% in size; note: potency is the fitted concentration of half-maximal effect
[2] = qHTS assay for identifying genotoxic compounds that show differential cytotoxicity against isogenic chicken DT40 cell lines with known DNA damage response pathways - wild type cell line (AID 743012); note: nearly all actives have a fitted effect of over 60% in size; note: potency is the fitted concentration of half-maximal effect
Summary of the method: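 CellTiter-Glo luminescence readout of viability in wild type DT40 cells after 40 h compound exposure at 37 C/5% CO2; 300 cells/well; reagent incubated 30 min at room temperature before reading.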

[3] = qHTS assay for identifying genotoxic compounds that show differential cytotoxicity against isogenic chicken DT40 cell lines with known DNA damage response pathways - Rev3 mutant cell line (AID 743014); note: nearly all actives have a fitted effect of over 55% in size; note: potency is the fitted concentration of half-maximal effect
[4] = qHTS assay for identifying genotoxic compounds that show differential cytotoxicity against isogenic chicken DT40 cell lines with known DNA damage response pathways - Rad54/Ku70 mutant cell line (AID 743015); note: nearly all actives have a fitted effect of over 60% in size; note: potency is the fitted concentration of half-maximal effect
[5] = qHTS assay to identify small molecule antagonists of the androgen receptor (AR) signaling pathway - cell viability counter screen (AID 743033; note: nearly all actives have a fitted effect of over 45% in size)
[6] = qHTS assay to identify small molecule antagonists of the androgen receptor (AR) signaling pathway using the MDA cell line - cell viability counter screen (AID 743041; note: nearly all actives have a fitted effect of over 45% in size)
Summary of the method: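 Cytotoxicity counter screen: MDA-kb2 AR-luc cells, compound + R1881, 16 h, 37C, 0% CO2; CellTiter-Fluor added at 15.5 h, fluorescence read after 30 min.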

[7] = qHTS assay to identify small molecule antagonists of the thyroid receptor (TR) signaling pathway - cell viability counter screen (AID 743064); note: nearly all actives have a fitted effect of over 50% in size; note: potency is the fitted concentration of half-maximal effect
Summary of the method: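 Compounds were tested on GH3.TRE-Luc cells in the presence of T3 at 1 nM final. Following 23.5 h at 37 °C, cell viability was quantified by CellTiter-Fluor.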

[8] = qHTS assay to identify small molecule antagonists of the thyroid receptor (TR) signaling pathway (AID 743065); note: nearly all actives have a fitted effect of over 55% in size; note: potency is the fitted concentration of half-maximal effect
Summary of the method: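 GH3.TRE-Luc rat pituitary cells (two TREs driving luciferase) were dosed with compound, then stimulated with 1 nM T3 (final) for 23.5 h at 37 C. ONE-Glo luminescence was the read-out, with CellTiter-Fluor fluorescence as the cytotoxicity counter-screen.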

[9] = test system: thyroid hormone receptor (rat, GH3 cells); assay: qHTS assay to identify small molecule agonists of the thyroid receptor (TR) signaling pathway (AID 743066; calls by dose curve)
[10] = biological target: Estrogen receptor (Homo sapiens) (UniProt P03372); assay: qHTS assay to identify small molecule antagonists of the estrogen receptor alpha (ER-alpha) signaling pathway (AID 743069; active = well fitted curve in the direction sought with a large enough effect in the signal ratio in the repeat runs, not every such curve was filed as active; the % refers to the signal ratio)
Summary of the method: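 Beta-lactamase FRET fluorescence is read after 2 hr at room temperature with LiveBLAzer B/G substrate. Before that, ER-alpha-bla HEK293 cells sit 4 hr after plating, then receive compound plus 17beta-estradiol and incubate 18 hr at 37C.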

[11] = qHTS assay to identify small molecule antagonists of the estrogen receptor alpha (ER-alpha) signaling pathway - cell viability counter screen (AID 743074; calls by dose curve;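 note: HEK293 cells carrying ER-alpha-UAS-bla reporter stimulated with 17beta-estradiol; nearly all actives have a fitted effect of over 45% in size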)
[12] = biological target: Estrogen receptor (Homo sapiens) (UniProt P03372); assay: qHTS assay to identify small molecule agonists of the estrogen receptor alpha (ER-alpha) signaling pathway (AID 743075; calls by dose curve;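 note: HEK293 GripTite cells with ER-alpha and UAS-driven beta-lactamase reporter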)
[13] = biological target: Estrogen receptor (Homo sapiens) (UniProt P03372); assay: qHTS assay to identify small molecule agonists of the estrogen receptor alpha (ER-alpha) signaling pathway using the BG1 cell line (AID 743079); note: nearly all actives have a fitted effect of over 20% in size; note: potency is the fitted concentration of half-maximal effect
[14] = qHTS assay to identify small molecule antagonists of the estrogen receptor alpha (ER-alpha) signaling pathway using the BG1 cell line (AID 743080; calls by dose curve;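 note: BG1 cells stimulated with 17beta-estradiol alongside compound; series mostly up to about 70 µM; nearly all actives have a fitted effect of over 25% in size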)
Summary of the method: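 Seeding, 24 h rest, compound transfer from DMSO, 17beta-estradiol addition, 21.5 h incubation, CellTiter-Fluor (30 min, 37 C), then ONE-Glo (30 min, room temperature): this sequence was run on BG1-Luc-4E2 reporter cells.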

[15] = qHTS assay to identify small molecule antagonists of the estrogen receptor alpha (ER-alpha) signaling pathway using the BG1 cell line - cell viability counter screen (AID 743081);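 note: compound given together with 17beta-estradiol as the ER stimulus; series mostly up to about 70 µM; nearly all actives have a fitted effect of over 45% in size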
[16] = biological target: Aromatase (Homo sapiens) (UniProt P11511); assay: qHTS assay to identify aromatase inhibitors (AID 743083); note: series mostly up to about 70 µM; nearly all actives have a fitted effect of over 55% in size
[17] = qHTS assay to identify aromatase inhibitors - cell viability counter screen (AID 743084)
[18] = biological target: Androgen receptor (Homo sapiens) (UniProt P10275); assay: qHTS assay to identify small molecule antagonists of the androgen receptor (AR) signaling pathway (AID 743035; active = well fitted inhibition curve with a large enough effect in the signal ratio in the repeat runs, not every such curve was filed as active; the % refers to the signal ratio)
Summary of the method: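 AR-bla HEK293 reporter cells; 4 h settle at 37C/5% CO2; compound + R1881 agonist, 16 h at 37C; LiveBLAzer B/G FRET substrate 2 h RT; fluorescence intensity read. qHTS format.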

[19] = biological target: Androgen receptor (Homo sapiens) (UniProt P10275); assay: qHTS assay to identify small molecule agonists of the androgen receptor (AR) signaling pathway (AID 743036; active = well fitted activation curve with a large enough effect in the signal ratio in the repeat runs, with a control signal flat, not every such curve was filed as active; the % refers to the signal ratio)
Summary of the method: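 Beta-lactamase under UAS control, stably integrated in HEK293 GripTite cells, reports receptor activation. After 16 h compound treatment, cells received FRET substrate for 2 h at room temperature before fluorescence reading.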

[20] = biological target: Androgen receptor (Homo sapiens) (UniProt P10275); assay: qHTS assay to identify small molecule antagonists of the androgen receptor (AR) signaling pathway using the MDA cell line (AID 743042; note: nearly all actives have a fitted effect of over 55% in size)
Summary of the method: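 MDA-kb2 breast carcinoma cells carrying MMTV-luciferase (AR/GR responsive) were co-treated with compounds and the agonist R1881 for 16 h at 37C. Inhibition read as ONE-Glo luminescence; CellTiter-Fluor fluorescence measured in parallel for cytotoxicity.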

Chain of Androgen receptor (Homo sapiens) (P10275 whole entry, looked up): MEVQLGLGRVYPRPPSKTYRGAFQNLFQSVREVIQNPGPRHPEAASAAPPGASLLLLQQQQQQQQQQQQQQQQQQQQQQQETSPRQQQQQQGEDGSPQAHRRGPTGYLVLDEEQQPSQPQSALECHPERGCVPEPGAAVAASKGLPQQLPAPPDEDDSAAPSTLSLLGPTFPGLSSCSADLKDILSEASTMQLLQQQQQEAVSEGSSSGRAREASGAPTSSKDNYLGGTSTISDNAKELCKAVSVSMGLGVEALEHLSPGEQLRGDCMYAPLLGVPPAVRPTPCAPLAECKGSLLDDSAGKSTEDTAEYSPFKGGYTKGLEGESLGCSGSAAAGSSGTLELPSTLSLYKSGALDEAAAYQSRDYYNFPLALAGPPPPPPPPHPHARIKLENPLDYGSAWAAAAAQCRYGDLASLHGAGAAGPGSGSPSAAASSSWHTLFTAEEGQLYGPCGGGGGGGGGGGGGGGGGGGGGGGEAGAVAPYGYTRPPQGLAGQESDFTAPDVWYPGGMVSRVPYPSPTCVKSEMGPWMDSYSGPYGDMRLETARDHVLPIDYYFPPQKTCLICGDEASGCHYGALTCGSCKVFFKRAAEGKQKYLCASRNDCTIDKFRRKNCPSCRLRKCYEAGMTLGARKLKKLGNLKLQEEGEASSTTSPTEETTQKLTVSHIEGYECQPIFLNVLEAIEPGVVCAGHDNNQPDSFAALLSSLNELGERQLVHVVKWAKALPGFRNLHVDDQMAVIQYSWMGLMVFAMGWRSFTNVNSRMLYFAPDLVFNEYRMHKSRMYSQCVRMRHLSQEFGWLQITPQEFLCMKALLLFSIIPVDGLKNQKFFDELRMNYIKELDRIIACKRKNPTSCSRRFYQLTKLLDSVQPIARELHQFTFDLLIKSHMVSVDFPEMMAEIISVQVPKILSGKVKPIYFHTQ
Chain of Estrogen receptor (Homo sapiens) (P03372 whole entry, looked up): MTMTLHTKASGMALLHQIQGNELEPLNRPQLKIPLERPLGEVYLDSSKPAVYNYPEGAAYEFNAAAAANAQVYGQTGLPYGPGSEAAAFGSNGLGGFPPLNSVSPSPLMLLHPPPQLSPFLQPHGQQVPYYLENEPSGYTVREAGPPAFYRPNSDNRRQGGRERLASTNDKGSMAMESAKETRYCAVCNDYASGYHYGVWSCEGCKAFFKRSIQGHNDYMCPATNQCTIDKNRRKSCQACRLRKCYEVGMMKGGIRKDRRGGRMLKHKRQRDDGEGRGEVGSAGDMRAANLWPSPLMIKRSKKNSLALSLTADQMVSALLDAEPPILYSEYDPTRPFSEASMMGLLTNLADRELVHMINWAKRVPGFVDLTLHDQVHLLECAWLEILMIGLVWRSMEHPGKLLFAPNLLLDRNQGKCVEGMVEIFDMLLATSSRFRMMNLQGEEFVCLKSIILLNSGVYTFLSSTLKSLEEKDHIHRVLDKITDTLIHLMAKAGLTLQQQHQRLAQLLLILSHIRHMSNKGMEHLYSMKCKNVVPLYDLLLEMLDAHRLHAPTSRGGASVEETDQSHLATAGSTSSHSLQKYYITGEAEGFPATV
Chain of Aromatase (Homo sapiens) (P11511 whole entry, looked up): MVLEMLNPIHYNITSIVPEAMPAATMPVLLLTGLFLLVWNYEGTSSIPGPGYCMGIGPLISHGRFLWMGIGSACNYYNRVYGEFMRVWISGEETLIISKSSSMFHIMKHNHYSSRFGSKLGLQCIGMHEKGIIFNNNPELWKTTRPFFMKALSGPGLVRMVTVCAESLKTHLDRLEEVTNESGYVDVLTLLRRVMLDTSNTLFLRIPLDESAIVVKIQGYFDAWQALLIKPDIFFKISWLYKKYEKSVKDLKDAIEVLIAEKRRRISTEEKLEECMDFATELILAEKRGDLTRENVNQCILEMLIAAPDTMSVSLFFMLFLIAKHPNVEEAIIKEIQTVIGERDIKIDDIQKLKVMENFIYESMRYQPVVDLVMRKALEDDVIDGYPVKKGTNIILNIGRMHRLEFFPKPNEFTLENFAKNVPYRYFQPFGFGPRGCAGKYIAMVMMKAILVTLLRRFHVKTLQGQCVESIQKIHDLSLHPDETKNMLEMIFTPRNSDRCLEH

O=C(/C=C/c1ccccc1)NCCO
Potency [1]: inactive
Potency [2]: inactive
Potency [3]: inactive
Potency [4]: inactive
outcome [5]: inactive
outcome [6]: inactive
Potency [7]: inactive
Potency [8]: inactive
Potency [9]: inactive
Potency [10]: inactive
Potency [11]: inactive
Potency [12]: inactive
Potency [13]: inactive
outcome [14]: inactive
outcome [15]: inactive
outcome [16]: inactive
Potency [17]: inactive

CCC(O)C(C)(C)C (configuration not stated)
Potency [1]: inactive
Potency [2]: inactive
Potency [3]: inactive
Potency [4]: inactive
outcome [5]: inactive
outcome [6]: inactive
Potency [7]: inactive
Potency [8]: inactive
Potency [9]: inactive
Potency [10]: inactive
Potency [11]: inactive
Potency [12]: inactive
outcome [14]: inactive
outcome [15]: inactive
outcome [16]: inactive
Potency [17]: inactive

C=C(C)C(=O)OCCCCCCOC(=O)C(=C)C
Potency [1]: inactive
Potency [2]: inactive
Potency [3]: inactive
Potency [4]: inactive
outcome [5]: inactive
outcome [6]: inactive
Potency [7]: inactive
Potency [9]: inactive
Potency [11]: inactive
outcome [15]: inactive
Potency [17]: inactive

CCCC(C)CC (configuration not stated)
Potency [1]: inactive
Potency [2]: inactive
Potency [3]: inactive
Potency [4]: inactive
outcome [5]: inactive
outcome [6]: inactive
Potency [7]: inactive
Potency [8]: inactive
Potency [9]: inactive
Potency [11]: inactive
outcome [15]: inactive
outcome [16]: inactive
Potency [17]: inactive

CCCCCCCCCCCCCCCCI
Potency [1]: inactive
Potency [2]: inactive
Potency [3]: inactive
Potency [4]: inactive
outcome [5]: inactive
Potency [18]: inactive
outcome [19]: inactive
outcome [6]: inactive
outcome [20]: inactive
Potency [7]: inactive
Potency [8]: inactive
Potency [9]: inactive
Potency [11]: inactive
outcome [15]: inactive
outcome [16]: inactive
Potency [17]: inactive

Cc1ccc(S(=O)(=O)NC(=O)NC2CCCCCCC2)cc1
Potency [1]: inactive
Potency [2]: inactive
Potency [3]: inactive
Potency [4]: inactive
outcome [5]: inactive
outcome [6]: inactive
Potency [7]: inactive
Potency [8]: inactive
Potency [9]: inactive
Potency [11]: inactive
outcome [15]: inactive
outcome [16]: inactive
Potency [17]: inactive

CC(C)(c1ccc(Oc2ccc3c(c2)C(=O)OC3=O)cc1)c1ccc(Oc2ccc3c(c2)C(=O)OC3=O)cc1
Potency [1]: inactive
Potency [2]: inactive
Potency [3]: inactive
Potency [4]: inactive
outcome [5]: inactive
outcome [6]: inactive
Potency [7]: inactive
Potency [8]: inactive
Potency [9]: inactive
Potency [10]: inactive
Potency [11]: inactive
Potency [12]: inactive
Potency [13]: inactive
outcome [15]: inactive
outcome [16]: inactive
Potency [17]: inactive

C1=C\CC/C=C\CC/1
Potency [1]: inactive
Potency [2]: inactive
Potency [3]: inactive
Potency [4]: inactive
outcome [5]: inactive
outcome [6]: inactive
Potency [7]: inactive
Potency [8]: inactive
Potency [9]: inactive
Potency [10]: inactive
Potency [11]: inactive
Potency [12]: inactive
Potency [13]: inactive
outcome [15]: inactive
outcome [16]: inactive
Potency [17]: inactive

C=CCOCC(O)CCl (configuration not stated)
Potency [1]: inactive
Potency [2]: inactive
Potency [3]: inactive
Potency [4]: inactive
outcome [5]: inactive
Potency [18]: inactive
outcome [19]: inactive
outcome [6]: inactive
outcome [20]: inactive
Potency [7]: inactive
Potency [8]: inactive
Potency [9]: inactive
Potency [10]: inactive
Potency [11]: inactive
Potency [12]: inactive
Potency [13]: inactive
outcome [14]: inactive
outcome [15]: inactive
outcome [16]: inactive
Potency [17]: inactive

CN(C)CCCNCCC#N
Potency [1]: inactive
Potency [2]: inactive
Potency [3]: inactive
Potency [4]: inactive
outcome [5]: inactive
outcome [6]: inactive
Potency [7]: inactive
Potency [8]: inactive
Potency [9]: inactive
Potency [11]: inactive
outcome [15]: inactive
outcome [16]: inactive
Potency [17]: inactive

CCOC(=O)CC#N
Potency [1]: inactive
Potency [2]: inactive
Potency [3]: inactive
Potency [4]: inactive
outcome [5]: inactive
outcome [6]: inactive
Potency [7]: inactive
Potency [9]: inactive
Potency [10]: inactive
Potency [11]: inactive
Potency [12]: inactive
Potency [13]: inactive
outcome [15]: inactive
outcome [16]: inactive

O=C(O)/C=C/c1ccccc1
Potency [1]: inactive
Potency [2]: inactive
Potency [3]: inactive
Potency [4]: inactive
outcome [5]: inactive
outcome [6]: inactive
Potency [7]: inactive
Potency [8]: inactive
Potency [9]: inactive
Potency [10]: inactive
Potency [11]: inactive
Potency [12]: inactive
Potency [13]: inactive
outcome [14]: inactive
outcome [15]: inactive
outcome [16]: inactive
Potency [17]: inactive

CC(=O)N(CC(O)CO)c1c(I)c(C(=O)NCC(O)CO)c(I)c(C(=O)NCC(O)CO)c1I (configuration not stated)
Potency [1]: inactive
Potency [2]: inactive
Potency [3]: inactive
Potency [4]: inactive
outcome [5]: inactive
outcome [6]: inactive
Potency [7]: inactive
Potency [9]: inactive
Potency [10]: inactive
Potency [11]: inactive
Potency [12]: inactive
Potency [13]: inactive
outcome [14]: inactive
outcome [15]: inactive
outcome [16]: inactive

COc1cc2c(Nc3ccc(Br)cc3F)ncnc2cc1OCC1CCN(C)CC1
Potency [1]: 23.9 µM (active)
Potency [2]: 5.31 µM (active)
Potency [3]: 5.96 µM (active)
Potency [4]: 6.68 µM (active)
outcome [5]: inactive
outcome [6]: inactive
Potency [7]: 4.73 µM (active)
Potency [8]: 5.31 µM (active)
Potency [10]: inactive
Potency [13]: inactive
outcome [16]: inactive
Potency [17]: inactive

CCC(=O)c1ccc(O)cc1
Potency [1]: inactive
Potency [2]: inactive
Potency [3]: inactive
Potency [4]: inactive
outcome [5]: inactive
outcome [6]: inactive
Potency [7]: inactive
Potency [8]: inactive
Potency [9]: inactive
Potency [10]: inactive
Potency [11]: inactive
Potency [12]: inactive
Potency [13]: inactive
outcome [15]: inactive
outcome [16]: inactive
Potency [17]: inactive

CC(=O)c1ccc(OCC(=O)N2CCCCC2)cc1
Potency [1]: inactive
Potency [2]: inactive
Potency [3]: inactive
Potency [4]: inactive
outcome [5]: inactive
outcome [6]: inactive
Potency [7]: inactive
Potency [8]: inactive
Potency [9]: inactive
Potency [10]: inactive
Potency [11]: inactive
Potency [12]: inactive
Potency [13]: 18.8 µM (active)
outcome [16]: inactive
Potency [17]: inactive

O=S(=O)(O)CCO
Potency [1]: inactive
Potency [2]: inactive
Potency [3]: inactive
Potency [4]: inactive
outcome [5]: inactive
outcome [6]: inactive
Potency [7]: inactive
Potency [8]: inactive
Potency [9]: inactive
Potency [10]: inactive
Potency [11]: inactive
Potency [12]: inactive
Potency [13]: inactive
outcome [15]: inactive
outcome [16]: inactive
Potency [17]: inactive

Nc1ccc(S(=O)(=O)Nc2ccccn2)cc1
Potency [1]: inactive
Potency [2]: inactive
Potency [3]: inactive
Potency [4]: inactive
outcome [5]: inactive
Potency [18]: inactive
outcome [6]: inactive
outcome [20]: inactive
Potency [10]: inactive
Potency [11]: inactive
Potency [12]: inactive
Potency [13]: inactive
outcome [15]: inactive
outcome [16]: inactive
Potency [17]: inactive

Nc1cc(Cl)cc(S(=O)(=O)O)c1O
Potency [1]: inactive
Potency [2]: inactive
Potency [3]: inactive
Potency [4]: inactive
outcome [5]: inactive
outcome [6]: inactive
Potency [7]: inactive
Potency [9]: inactive
Potency [10]: inactive
Potency [11]: inactive
Potency [12]: inactive
Potency [13]: inactive
outcome [14]: inactive
outcome [15]: inactive
outcome [16]: inactive
Potency [17]: inactive
